Screens from PubChem.
This is a sample that favours compounds with a hit; in the whole collection about 4.6% have one here.
KKLEB cytotox – counter-screen for CF NF-kB inhibitors: cytotoxicity. KKLEB CF airway cells viability, ATPlite luminescence, overnight; active compounds read low; cells stimulated with P. aeruginosa culture filtrate. AID 602141. actives 0.36% (n = 360,000). activity change (cytotoxicity), % at 5 µM;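 active = corrected activity change at or below -50% at 5 µM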
Peg3 promoter – Peg3 promoter activity inhibition; HeLa PEG-Prom luciferase reporter, luminescence, overnight; inhibition, % at 20 µM; actives 1.7% (n = 360,000); AID 588405;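 active = inhibition of at least 50% at 20 µM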
CF NFkB inh – inhibitors of cystic fibrosis induced NF-kB; KKLEB NF-kB-GFP reporter, PAF-induced, GFP fluorescence overnight; inhibition, % at 5 µM; actives 0.86% (n = 360,000);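 active = at least 50% inhibition at 5 µM, scaled per plate between neutral and stimulator controls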;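 also: PAF is a Pseudomonas aeruginosa culture filtrate used as stimulus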
ABHD5-PLIN5 inh – ABHD5-PLIN5 protein interaction inhibition | Split G. princeps luciferase complementation, luminescence, 4 h | actives 0.78% (n = 360,000) | inhibition, % at 4 µM | AID 602281;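 active = inhibition above the mean inhibition across every tested compound plus 3 SD, cut at about 22% in these data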
Mdm2-MdmX inh – human Mdm2/MdmX binding inhibition. O15151+Q00987. SaOS-2 split-luciferase Mdm2/MdmX complementation, luminescence. inhibition, % at 8 µM. actives 3% (n = 330,000);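 active = inhibition of at least 50% at 8 µM in the primary screen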
HIF-2a inh – HIF-2a inhibition; 786-0 RCC cells HIF-2a reporter, luciferase luminescence, overnight; inhibition, % at 18.8 µM; actives 0.72% (n = 360,000);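 active = inhibition of the luminescence signal of 40% or more relative to plate controls, in a single-dose primary screen at 18.75 µM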
Mdm2 MdmX conf – confirmation of human Mdm2/MdmX interaction inhibitors. shares compounds with Mdm2-MdmX inh. Mdm2-MdmX binding, luminescent assay. inhibition, % at 8 µM. actives 55% (n = 10,000). AID 489028; in the data active = inhibition above about 40%
Full FLuc ctr – counter-screen for Mdm2/MdmX inhibitors: full-length luciferase; shares compounds with Mdm2-MdmX inh; SaOS-2 full-length luciferase counterscreen, luminescence; inhibition, % at 8 µM; actives 77% (n = 6,200); AID 504607;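 active = mean inhibition at 8 µM reaching about 37%, which flags the compound as non-specific, limit read from the data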;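 also: p53-null SaOS-2 cells with luciferase driven by a doxycycline-inducible promoter; compound on cells about two nights before reading with doxycycline added after day one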
A number is an active result; . = inactive; / = no result given.

SMILES	KKLEB cytotox	Peg3 promoter	CF NFkB inh	ABHD5-PLIN5 inh	Mdm2-MdmX inh	HIF-2a inh	Mdm2 MdmX conf	Full FLuc ctr
CCN1CCN(C(C(=O)NC2CCCCC2)c2ccnc3ccccc23)CC1 (configuration not stated)	.	.	.	.	/	.	/	/
COC(=O)C1=C(C)N(Cc2ccccc2)C(=NCc2ccc3c(c2)OCO3)N[C@H]1c1ccccc1	.	.	.	.	56	.	.	/
c1ccc(Nc2nc(N3CCCCC3)nc(N3CCNCC3)n2)cc1	.	.	.	.	62	.	.	/
COC(=O)[C@@]12CCCCN1[C@H](c1ccc(-c3ccc(Cl)c(Cl)c3)cc1)[C@H]1C(=O)N(C)C(=O)[C@H]12	.	.	.	.	67	.	.	/
O=[N+]([O-])c1ccc2c(c1)/C(=N\O)c1ccccc1-2	.	.	.	.	.	.	/	/
Cc1cc(C)cc(N(C(C)C(=O)N2CCCC2)S(C)(=O)=O)c1 (configuration not stated)	.	.	.	.	.	.	/	/
Cc1ccc(C(=O)N2CCN(c3ccc(NC(=O)c4ccc5c(c4)OCCO5)cc3)CC2)cc1	.	.	.	.	.	.	/	/
N#Cc1ccccc1OCC(=O)NCC(c1ccc(F)cc1)N1CCOCC1 (configuration not stated)	.	.	.	.	.	.	/	/
O=C(CC1S/C(=N/N=C/c2cccs2)NC1=O)Nc1ccc(Cl)c(Cl)c1 (configuration not stated)	.	.	.	.	.	.	/	/
O=C(CSc1nc2ncccc2[nH]1)c1ccc2c(c1)OCO2	.	.	.	.	.	.	/	/
Oc1c(C(c2cccs2)N2CCN(c3ccccc3)CC2)ccc2cccnc12 (configuration not stated)	/	/	/	/	51	/	82	.
CCCCCCn1cc(CN2CC(N3CCN(CCN(C)C)CC3)CS2(=O)=O)nn1 (configuration not stated)	/	/	/	.	/	.	/	/
NCCCn1c(C(=O)c2cc(Cl)c(N)c(Cl)c2)c2ccc([N+](=O)[O-])cc2[n+]1[O-]	.	57	.	.	66	.	54	63
CC[C@]12c3[nH]c4cc(CCC(=O)N(C)C)ccc4c3CCN1C(=O)[C@@H](CC(=O)NC(C)(C)C)C[C@@H]2C(=O)N1CCN(C(=O)c2ccco2)CC1	.	.	.	.	.	.	/	/
COC(=O)Cn1ccc(N(C)C)c(C#N)c1=O	.	.	.	.	.	.	/	/
Cc1cccc(C)c1NC(=O)COC(=O)COc1ccc2c(C)cc(=O)oc2c1	.	.	.	.	.	.	/	/
CCN(CC(=O)Nc1c(F)cccc1F)C(=O)c1cc(-c2cccs2)nn1-c1ccccc1	.	58	.	.	60	.	.	86
CCCN(CCC)S(=O)(=O)c1ccc(C(=O)Nc2nnc(-c3cc(OC)cc(OC)c3)o2)cc1	.	.	.	.	51.2	.	.	/
COc1ccc(C2CC(=O)N(C)c3ccccc3S2)cc1 (configuration not stated)	.	.	.	.	68	.	47	97
CCOC(=O)N1CCN(C(=O)CN(C)S(=O)(=O)c2ccc(Cl)cc2)CC1	.	.	.	.	.	.	/	/
CC(C)(C)NC(=O)C(c1ccc(-c2ccccc2)cc1)N(C[C@H]1CC[C@@H]([C@@H]2CC[C@H](CO)O2)O1)C(=O)c1cccc(Cl)c1 (some centres not stated)	.	.	.	.	50	.	.	/
COC(=O)[C@@]12C[C@@H](CC(=O)N3CCSCC3)C(=O)N(Cc3ccc4c(c3)OCO4)C1=CCC(C)(C)C2	/	/	/	.	/	.	/	/
Cc1sc2nc(C(C)C)nc(SCC(=O)N3CCN(C(=O)c4ccco4)CC3)c2c1C	.	.	.	.	.	.	/	/
O=C(C1CCN(Cc2ccc(Cl)cc2)CC1)N1CCN(C(c2ccccc2)c2ccccc2)CC1	.	.	.	.	56.5	.	.	/
Cc1cc(C)c2c(n1)sc1c(N3CCCCC3)ncnc12	.	.	.	.	.	.	/	/
